{"source": "ChEMBL document CHEMBL1157539", "about": "“Thousands of chemical starting points for antimalarial lead identification” (Nature, 2010)", "assay_type_in_all_cases": "functional", "key": {"Plasmodium falciparum [1]": {"test_system": "Plasmodium falciparum", "assay": "GSK_TCMDC: Inhibition of Plasmodium falciparum 3D7 in whole red blood cells, using parasite LDH activity as an index of growth. Test compounds present at 2uM"}, "Plasmodium falciparum [2]": {"test_system": "Plasmodium falciparum", "assay": "GSK_TCMDC: Inhibition of Plasmodium falciparum Dd2 in whole red blood cells, using parasite LDH activity as an index of growth. Test compounds present at 2uM"}, "HepG2": {"test_system": "HepG2", "assay": "GSK_TCMDC: Percent inhibition of human HepG2 cell line. Test compounds present at 10uM."}}, "data": [{"molecule": "Cn1cc(-c2ccccc2C(=O)O)c(=O)c2cc(Cl)ccc21", "values": [{"measurement": "Inhibition", "setting": "Plasmodium falciparum [1]", "result": 89, "unit": "%"}, {"measurement": "Inhibition", "setting": "Plasmodium falciparum [2]", "result": 0, "unit": "%"}, {"measurement": "Inhibition", "setting": "HepG2", "result": 16, "unit": "%"}]}, {"molecule": "COc1ccc(-c2cccc(NC(=O)c3ccccc3)c2)cc1CN1CCCN(C)CC1.O=C(O)C(F)(F)F", "values": [{"measurement": "Inhibition", "setting": "Plasmodium falciparum [1]", "result": 98, "unit": "%"}, {"measurement": "Inhibition", "setting": "Plasmodium falciparum [2]", "result": 25, "unit": "%"}, {"measurement": "Inhibition", "setting": "HepG2", "result": 22, "unit": "%"}]}, {"molecule": "Cl.O=C(N[C@@H](Cc1ccccc1)[C@H](O)CNC1CCCc2ccccc21)c1cc(C2CCCC2)cc(N2CCCC2=O)c1", "note": "(some centres not stated)", "values": [{"measurement": "Inhibition", "setting": "Plasmodium falciparum [1]", "result": 97, "unit": "%"}, {"measurement": "Inhibition", "setting": "Plasmodium falciparum [2]", "result": 99, "unit": "%"}, {"measurement": "Inhibition", "setting": "HepG2", "result": 31, "unit": "%"}]}, {"molecule": "CNCc1cccc2nc(-c3csc(Cc4cc(Cl)ccc4OCC(C)C)n3)[nH]c12", "values": [{"measurement": "Inhibition", "setting": "Plasmodium falciparum [1]", "result": 100, "unit": "%"}, {"measurement": "Inhibition", "setting": "Plasmodium falciparum [2]", "result": 33, "unit": "%"}, {"measurement": "Inhibition", "setting": "HepG2", "result": 9, "unit": "%"}]}]}
